Several values for one entry are separate records, joined by “and”; a condition that tells them apart may be missing. Equal entries are not always repeated. About 79,000 compounds went through this panel and 15% of them were active in at least one assay; those are over-represented in the sample as a whole. Activity calls are given as the source filed them. Cut-off read from the data, not from the text of the source: active = growth inhibition above about 70%; inactive = the rest.
Legend:
[1] = NCI Yeast Anticancer Drug Screen. Data for the rad50 strain (AID 155);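 note: 0% = growth of vehicle-only cultures of the same strain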; conditions: S. cerevisiae rad50 strain growth inhibition; at 50.0 µM; stronger effect = higher value
Summary of the method: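 Vehicle-treated cultures provide the reference for the growth inhibition reported for compound-exposed, repair-deficient yeast.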

[2] = NCI Yeast Anticancer Drug Screen. Data for the mec2-1 strain (AID 157); conditions: S. cerevisiae mec2-1 strain, at 50.0 µM, stronger effect = higher value
Summary of the method: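 Strain: mec2-1 (DNA repair/cell cycle alteration). Compound exposure, then growth measured; inhibition expressed relative to vehicle.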

[3] = NCI Yeast Anticancer Drug Screen. Data for the sgs1 mgt1 strain (AID 161);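 note: 0% = growth of cultures given vehicle only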; conditions: S. cerevisiae sgs1 mgt1 strain, at 50.0 µM, stronger effect = higher value
Summary of the method: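 Genetically altered yeast, compound exposure, growth inhibition relative to vehicle.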

[4] = NCI Yeast Anticancer Drug Screen. Data for the cln2 rad14 strain (AID 165);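 note: 0% = growth equal to vehicle treated cultures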; conditions: S. cerevisiae cln2 rad14 strain, at 50.0 µM, stronger effect = higher value
Summary of the method: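 Compounds are applied to the cln2 rad14 yeast strain, and growth is then compared with that of vehicle-treated cultures to give inhibition.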

[5] = NCI Yeast Anticancer Drug Screen. Data for the bub3 strain (AID 167); conditions: S. cerevisiae bub3 mutant strain, at 50.0 µM, stronger effect = higher value
Summary of the method: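 Mutant yeast screening strain plus compound; vehicle-treated cultures serve as the 0% inhibition reference.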

[6] = NCI Yeast Anticancer Drug Screen. Data for the mlh1 rad18 strain (AID 175); conditions: S. cerevisiae mlh1 rad18 strain growth inhibition; at 50.0 µM; stronger effect = higher value
Summary of the method: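 Read-out is yeast growth inhibition, calculated against vehicle-only controls. The compound was applied to a strain engineered with DNA damage repair alterations.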

Measured: growth inhibition

O=[N+]([O-])CCCCl
inactive: [1] 2.05% | [2] -3.05% | [3] -3.05% | [4] -7.95% | [5] 1.85% | [6] 2.35%

COc1c2c(nc3ccccc13)-c1cc3c(c(=O)n1C2)COC(=O)C3(O)CC(=O)N1CCOCC1 (centres undefined)
inactive: [1] 9.5% | [2] -4.25% | [3] 0.2% | [4] 52.5% | [5] -6.5% | [6] 6.35%

Oc1ccc(Nc2c3ccc(Cl)cc3nc3ccc(-c4ccccc4)cc23)cc1CN(CCCl)CCCl
active: [1] 98.4% | [2] 98.7% | [3] 98.8% | [4] 98.3% | [5] 93.5% | [6] 97.5%

CCC1(c2ccccc2)C(=O)N(CCCl)C(=O)N(CCCl)C1=O
inactive: [1] 27.7% | [2] 15.8% | [3] 4.35% | [4] -21.7% | [5] 12.2% | [6] 17.4%

C[N+](C)(C)Cc1cccc([N+](=O)[O-])c1
inactive: [1] -47.9% | [2] -5.5% | [3] -3.8% | [4] -40.7% | [5] -4% | [6] 13.2%

COP1(=O)Oc2ccccc2C(=O)C(C(F)(F)F)(C(F)(F)F)O1 (centres undefined)
inactive: [1] -16.9% | [2] -1.6% | [3] -15.8% | [4] 5.05% | [5] -20.2% | [6] -34.1%

CO/N=C1\CC(C)N2C(=O)C(C(C)C)NC(=O)C(NC(=O)c3c4nc5c(C(=O)NC6C(=O)NC(C(C)C)C(=O)N7C(C)CC(O)C7C(=O)N(C)CC(=O)N(C)C(C(C)C)C(=O)OC6C)ccc(C)c5oc-4c(C)c(=O)c3N)C(CO)OC(=O)C(C)N(C)C(=O)CN(C)C(=O)C12 (centres undefined)
inactive: [1] 23.1% | [2] -18.8% | [3] 9.35% | [4] 20% | [5] -3.9% | [6] 8.45%

C[Si](C)(OC(=O)N(CCCl)CCCl)O[Si](C)(C)OC(=O)N(CCCl)CCCl
inactive: [1] 14.8% | [2] 1.05% | [3] -33.6% | [4] -11.4% | [5] -31% | [6] -45.6%

COc1cc(CC(N)Cc2c[nH]c3ccccc23)cc(OC)c1OC (centres undefined)
inactive: [1] -5.2% | [2] -5.8% | [3] -4.85% | [4] 24.6% | [5] -25.3% | [6] -3.35%

O=[As](O)(O)c1ccccc1
inactive: [1] 18.2% | [2] -7.1% | [3] 4.75% | [4] 4.65% | [5] -38.1% | [6] -15.7%

CCOC(=O)C1C(=O)CN2CCc3c([nH]c4ccccc34)C12C(=O)OCC (centres undefined)
inactive: [1] 21.2% | [2] 15.3% | [3] 31.6% | [4] 15.6% | [5] 1.95% | [6] 24.4%

COP(=O)(NC(=O)OC(C)C)OC
inactive: [1] -37.1% | [2] -21.2% | [3] -9.8% | [4] 5.2% | [5] -15.4% | [6] -7.95%

CCCCCCC[CH2][Sn][CH2]CCCCCCC.Nc1ncnc2c1ncn2C1OC(CO)C2[OH+][OH+]C21 (centres undefined)
inactive: [1] 19.9% | [2] 5.45% | [3] 9.35% | [4] -4% | [5] 2.3% | [6] 11.8%

NCC(O)c1ccc2c(c1)OCO2 (centres undefined)
inactive: [1] -48.8% | [2] -12.7% | [3] -11.3% | [4] -31.4% | [5] -1.4% | [6] -8.65%

OC[CH2][Hg][I]
active: [1] 99.8% | [2] 99.8% | [3] 99.8% | [4] 99.8% | [5] 99.8% | [6] 99.8%

CCCCN1C(=O)C(=C/C=C/C=C2\Oc3ccccc3N2CCCS(=O)(=O)O)C(=O)N(CCCC)C1=S
inactive: [1] 18% | [2] 2.9% | [3] 3.75% | [4] 15.7% | [5] -3.9% | [6] 27%

[CH3][Sn]([CH3])([n]1cnc2ccccc21)[n]1cnc2ccccc21
inactive: [1] 0.85% | [2] 9.9% | [3] 12.2% | [4] -4.85% | [5] 0.1% | [6] -3.45%

Cc1nnc2n1-c1ccccc1C(=S)N1CSCC21 (centres undefined)
inactive: [1] -22% | [2] -0.25% | [3] -24.7% | [4] 8.15% | [5] -6.7% | [6] -0.45%

CN1CCC(OC(=O)Oc2ccccc2)(c2ccccc2)CC1
inactive: [1] 1.6% | [2] 9.6% | [3] 3.95% | [4] 33.7% | [5] 48.5% | [6] -6.65%

O=[As](O)(O)c1cc(N=Nc2ccc(-c3ccc(N=Nc4cc([As](=O)(O)O)c(O)cc4O)cc3)cc2)c(O)cc1O
inactive: [1] 0.1% | [2] 44% | [3] 33.2% | [4] -19.7% | [5] -4.2% | [6] 25.4%

COc1ccc([Se]c2ccc(OC)cc2)cc1
inactive: [1] 0% | [2] -15.5% | [3] -7.15% | [4] -13.6% | [5] 21.4% | [6] -4.55%

C[CH2][Pb]([CH2]C)([CH2]C)[O]C(=O)c1ccccc1
inactive: [1] -0.3% | [2] 1.6% | [3] 10.2% | [4] -3.35% | [5] 1.35% | [6] 5.35%

CN(C)c1ccc(N=Nc2c([O-])ccc3ccccc23)cc1.[C-]#[O+].[C-]#[O+].[Ir]
inactive: [1] -7.05% | [2] -14.2% | [3] -30.2% | [4] 34% | [5] -10.2% | [6] -4.7%

O=P(Nc1ccc(Cl)cc1)(Oc1ccccc1)N(CCCl)CCCl (centres undefined)
inactive: [1] 3.75% | [2] -1.55% | [3] -6.75% | [4] -9.4% | [5] -7.95% | [6] 0.9%

N=C(N)N1CCNc2ccccc2C1
inactive: [1] 14.9% | [2] -10.2% | [3] -7.3% | [4] 28.8% | [5] -1.2% | [6] 6.3%

CCCCCCCCCCBr
inactive: [1] 30.4% | [2] 17.2% | [3] -12.4% | [4] 25.1% | [5] 17.1% | [6] -37.6%

C[N+](C)(C)C
inactive: [1] -0.3% and 4.95% and -7% | [2] 14.2% and -39% and -9.3% | [3] -5.75% and -25.2% and 8.3% | [4] -16.5% and 6.35% and 2.35% | [5] 21.4% and -8.1% and 8.75% | [6] -1.65% and -19.1% and -2.9%

[N-]=[N+]=Nc1cc(=O)oc2ccccc12
inactive: [1] 25.6% | [2] 10.2% | [3] -8.25% | [4] 13.6% | [5] 0.9% | [6] 1.1%

CCC1(c2c(F)c(F)c(N)c(F)c2F)CCC(=O)NC1=O (centres undefined)
inactive: [1] -11.9% | [2] -6.25% | [3] -1% | [4] 16.4% | [5] -16.4% | [6] 1.6%

CNC(=O)Oc1ccccc1C(N)=O
inactive: [1] 10.4% | [2] -1.8% | [3] -14.8% | [4] -46.8% | [5] -4.55% | [6] 7.3%

CN(C)C(=O)Sc1ccc(S(=O)(=O)F)c(Cl)c1Cl
inactive: [1] 26.4% | [2] 13.3% | [3] 31.1% | [4] 21.9% | [5] 3.25% | [6] 24.6%

CC1(C)CN=C(Nc2ccc(F)cc2)S1
inactive: [1] 2.55% | [2] 0.6% | [3] -17.9% | [4] 19.3% | [5] -17.1% | [6] -21.8%

CC(C)(C1CCC(O)CC1)C1CCC(O)CC1 (centres undefined)
inactive: [1] 19.5% and 13.4% | [2] -19.5% and -13.6% | [3] -12.2% and -21.9% | [4] -12.6% and -17.6% | [5] -5.75% and -21.8% | [6] 31.4% and 16.1%

Nc1ccccc1C(=O)Oc1ccccn1
inactive: [1] 7.45% | [2] 8.9% | [3] -0.8% | [4] 13.6% | [5] -8.85% | [6] 6.35%

O=C(O)c1cccc(P(=O)(O)O)c1
inactive: [1] 14.3% and 9.3% | [2] -19.3% and -12.9% | [3] -5.25% and 17.4% | [4] 2.35% and 28.6% | [5] -4% and -10.6% | [6] 2.55% and -0.35%

COc1ccc(/C=C\[N+](=O)[O-])cc1OCc1ccccc1
inactive: [1] 7.2% | [2] 8.35% | [3] 22.6% | [4] -13.6% | [5] 7.2% | [6] 8.05%

C=C(C)CC1(CC)C(=O)NC(=S)NC1=O
inactive: [1] -11.8% and -1.6% | [2] -21.6% and -1.3% | [3] 0.35% | [4] 6% | [5] -5.6% | [6] -13.4% and 12.1%

COc1cc(N=Nc2cccc(C(=O)O)c2)ccc1N(CCCl)CCCl
inactive: [1] -12.4% | [2] -16.4% | [3] -30.9% | [4] 17.7% | [5] -3.3% | [6] -23.3%

C#CC1(O)CCCCCC1
inactive: [1] 11.6% | [2] 3.45% | [3] -7.55% | [4] 8.55% | [5] 12.4% | [6] 6.8%
